Compound activity as filed in PubChem.
Gal4-VP16 FLuc = counter-screen for ROR gamma inhibitors: Gal4-VP16 reporter; AID 2546; Potency, µM (series often up to 53.6 µM), for inactives: top-dose activity, negative = inhibition, actives largely listed as inhibitors; 310,000 tested, 3.5% active; Drosophila S2 Gal4-VP16 UAS-luciferase, luminescence, 20 h;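 note: Gal4-VP16 expression switched on by copper sulfate through the metallothionein promoter; % is set by controls: 0 for no effect and ±100 for the full control effect; nearly all actives have a fitted effect of over 50% in size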
KB-3-1 tox = kills parental KB-3-1 adenocarcinoma cells | KB-3-1 viability, CellTiter-Glo ATP luminescence, 72 h | Potency, µM (doses to about 46.1 µM), actives largely listed as cytotoxic | 400,000 tested, 1.4% active | AID 1347075; note: % is set by controls: 0 for no effect and ±100 for the full control effect; nearly all actives have a fitted effect of over 60% in size
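Viability of parental KB-3-1 cells, measured by CellTiter-Glo luminescence, followed a 72 h incubation at 37 °C with pinned compounds in phenol-red-free DMEM containing 10% FBS.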
MCF10A rerep = inducers of DNA re-replication in MCF 10A breast cells | MCF 10A DNA re-replication, Hoechst nuclear intensity, 48 h | Potency, µM (highest dose often 46.1 µM), for the others: top-dose activity, positive = re-replication, hits mostly activators | 350,000 tested, 2.9% active | AID 624296; note: % of control where 0% means no effect; nearly all actives have a fitted effect of over 50% in size
KB-V1 MDR tox = KB-V1 MDR subline cytotoxicity; Potency, µM (highest dose often 46.1 µM), most hits filed as cytotoxic; KB-V1 MDR cells viability, CellTiter-Glo, 72 h; 400,000 tested, 3.4% active; note: % is set by controls: 0 for no effect and ±100 for the full control effect; nearly all actives have a fitted effect of over 60% in size
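Cytotoxicity via CellTiter-Glo luminescence after 72 h compound exposure at 37 degrees C. Cells: drug-selected KB-V1 line, DMEM phenol-red free plus 10% FBS. Compounds tested at multiple concentrations; normalized data fitted to concentration-effect curves.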
SW480 rerep = inducers of DNA re-replication in SW480 colon cancer cells. Potency, µM (highest dose often 46.1 µM), for inactives: at the highest dose re-replication activation, actives largely listed as activators. 340,000 tested, 1.8% active. SW480 DNA re-replication, Hoechst DNA content imaging, 48 h; note: % of control where 0% means no effect; nearly all actives have a fitted effect of over 55% in size
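Quantitative HTS format with DMSO vehicle controls; 48 hr drug incubation at 37 C, then 40 min Hoechst staining and scanning imager measurement at 405 nm excitation.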
RORgamma inh = inhibitors of mouse ROR gamma transcriptional activity | Potency, µM (top dose mostly 53.6 µM), inactives show top-dose activity change, negative = inhibition, hits mostly inhibitors | Drosophila S2 Gal4-RORgamma UAS-luciferase reporter, 20 h | AID 2551 | 310,000 tested, 5.4% active; note: % is set by controls: 0 for no effect and ±100 for the full control effect; nearly all actives have a fitted effect of over 60% in size
Target sequence (P51450 whole entry, looked up, the tested form may be a part): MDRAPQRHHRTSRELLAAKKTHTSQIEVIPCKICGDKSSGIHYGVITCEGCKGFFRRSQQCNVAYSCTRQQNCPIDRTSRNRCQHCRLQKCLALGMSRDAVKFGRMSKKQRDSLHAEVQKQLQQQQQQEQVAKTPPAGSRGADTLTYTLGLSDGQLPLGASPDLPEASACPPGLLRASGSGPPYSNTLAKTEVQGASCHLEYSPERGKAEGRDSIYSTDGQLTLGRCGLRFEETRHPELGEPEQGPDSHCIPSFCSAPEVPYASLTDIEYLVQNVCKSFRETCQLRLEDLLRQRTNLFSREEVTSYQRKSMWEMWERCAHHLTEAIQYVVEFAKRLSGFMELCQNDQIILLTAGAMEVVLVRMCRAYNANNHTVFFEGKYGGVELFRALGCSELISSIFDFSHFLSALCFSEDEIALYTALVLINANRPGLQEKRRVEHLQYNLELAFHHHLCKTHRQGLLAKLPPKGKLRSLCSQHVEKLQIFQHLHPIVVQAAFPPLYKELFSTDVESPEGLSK
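Drosophila Schneider cells stably carrying a metallothionein-driven Gal4 DBD–ROR gamma fusion and a UAS-Photinus luciferase reporter were exposed to compound for 1 hr, then induced with copper sulfate (700 uM final) for 20 hr at ambient temperature before luminescence reading.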
Starred values were filed as active, the others as inactive; i = inactive; ? = inconclusive; . = not tested or not shown; [ ] = dose if it differs, or a comment. The list is not random: actives were taken first. Their share in the collection is about 10%. Calls come from the whole dose curve; as a rule, active = well fitted curve in the direction sought with a large enough effect; inconclusive = small, poorly fitted or top-dose-only effect, or another doubt; inactive = no such curve, though single readings can be large; an effect the other way counts as inactive or inconclusive. Potency is the fitted concentration of half-maximal effect.

SMILES	Gal4-VP16 FLuc	KB-3-1 tox	MCF10A rerep	KB-V1 MDR tox	SW480 rerep	RORgamma inh
NC(=O)c1ccccc1N=Cc1ccccn1	1%	i	2%	i	-20%	0%
CCC(C)Sc1cccc(-c2nc3cc(C)ccn3c2NCc2ccccc2)c1 (configuration not stated)	.	i	?	i	?	.
COc1ccc(-c2csc(N3CCN(c4cc5c(cc4Cl)nc(-c4ccncc4)n5CCOCCO)CC3)n2)cc1	-1%	i	?	i	?	4%
CC(=O)c1ccc(OCCCC(=O)NC2CCCc3ccccc32)cc1 (configuration not stated)	4%	i	-5%	16µM*	-73%	13%
Cc1ccc2nc(-c3cccc(SC4CCCCC4)c3)c(NCc3ccccc3)n2c1	.	?	18µM*	?	?	.
O=C(COc1ccc(F)cc1)c1ccc2c(c1)CCCC2	.	i	10µM*	i	1%	.
COc1cccc(NC(=S)NC(=O)c2cccnc2)c1	-94%	i	-15%	?	2%	20µM*
O=c1[nH]c(COc2ccccc2)nc2ccccc12	17%	i	?	?	?	24%
O=C(Cn1sc2ccccc2c1=O)NC12CC3CC(CC(C3)C1)C2	0.5µM*	i	?	?	?	3.5µM*
Cc1cc(C)c(NC(=O)c2c(C)oc3c2C2=NCCN2C=N3)c(C)c1	.	i	.	i	.	.
COc1ccccc1CNc1ncnc2ccc(-c3cccc(C#N)c3)cc12	0%	.	.	.	.	?
O=C(Nc1nnc([C@@H]2C[C@H](O)[C@@H](CO)O2)s1)c1c(F)cccc1F	.	i	.	i	.	.
Cc1ccc(N2CC(C)Cn3c2nc2c3c(=O)n(CC(=O)O)c(=O)n2C)cc1 (configuration not stated)	.	i	.	?	.	.
CC(C)c1ccc(NC(=O)Nc2cnccn2)cc1	5%	4.1µM*	4.1µM*	?	?	?
CC(C)CC(C(=O)NCC1CCN(Cc2ccc(F)cc2)CC1)N1Cc2ccccc2C1=O (configuration not stated)	.	i	.	i	.	.
O=C(NC(=S)N1CCN(Cc2ccc3c(c2)OCO3)CC1)c1ccc(Cl)cc1	0.63µM*	i	?	i	2%	0.45µM*
C[C@H]1C(O)[C@@]23CCC4C5(C=[N+](CCO)C[C@]4(C)CCC5)C2C[C@@H]1C3 (some centres not stated)	-14%	.	.	.	.	12%
CCCN(Cc1ccccc1)C(=S)Nc1cccc(C)c1C	-5%	i	-4%	i	-2%	?
Cc1cc(Nc2ccc3ccccc3c2)n2ncnc2n1	?	?	?	?	11%	6.3µM*
COc1ccc(CC(=O)N2CCc3cc(OC)c(OC)cc3C2COc2cc(C)cc(C)c2)cc1OC (configuration not stated)	.	?	.	i	.	.
Cc1cc(Cl)ccc1OCC(=O)NC(=S)Nc1ccccc1N1CCOCC1	?	i	?	i	-3%	4.5µM*
N[C@@H](CSSC[C@H](N)C(=O)O)C(=O)O	4%	.	.	.	.	2%
C[C@H](CO)NC(=O)[C@H]1C[C@@H]1[C@H](NP(=O)(c1ccccc1)c1ccccc1)c1ccccc1	11%	.	.	.	.	2%
COc1ccc(C(=O)N/N=C/c2ccc3cccc(OCc4ccccc4)c3n2)cc1	-6%	?	21%	i	1%	-15%
O=C(Nc1c[nH]c(=O)[nH]c1=O)c1ccccc1Cl	3%	?	?	16µM*	-2%	-1%
SMILES	Gal4-VP16 FLuc	KB-3-1 tox	MCF10A rerep	KB-V1 MDR tox	SW480 rerep	RORgamma inh
CC1=C(C(=O)Nc2ccc(C)cc2C)C(c2ccc(O)cc2)n2nnnc2N1 (configuration not stated)	.	i	.	i	.	.
O=C(NCCN1CCOCC1)C1(C(F)(F)F)C/C(=C\CCO)CCCO1 (configuration not stated)	-24%	.	.	.	.	-1%
Cc1ccc(S(=O)(=O)N2CCCCC2CCNC(=O)C(=O)NCc2ccccc2C)cc1 (configuration not stated)	.	?	?	9.2µM*	21µM*	.
Cc1cc(C)c(C(N)=O)c(Nc2cccc3ccccc23)n1	?	i	-3%	i	1%	2.8µM*
Cc1ccc(-n2[nH]c(C)c(/C=N/c3ccccn3)c2=O)cc1	0%	?	-8%	i	-2%	-8%
O=C(NCc1ccccc1)c1ccc(/C=N/O)nc1	2%	i	5%	i	-25%	5µM*
COC(=O)C1=C(C)N(Cc2ccccc2)[C@]23O[C@](C(=O)OC)(C(=O)N2C1c1ccccc1)C(c1ccccc1)C3C(=O)c1ccccc1 (some centres not stated)	9%[10 µM]	.	.	.	.	7%[10 µM]
C=C1C(=O)O[C@@H]2[C@H]1[C@@H](OC(=O)/C(C)=C/C)C/C(C)=C\C(=O)/C=C(\C)[C@@H]2O	11µM*	2.9µM*	19%	?	?	?
C(#CCN1CCCC1)CC(c1ccccc1)c1ccccc1	-3%	i	13µM*	?	4%	-19%
C=C1CC(COc2ccc3c(C)c(Cl)c(=O)oc3c2)(c2ccccc2)OC1=O (configuration not stated)	.	?	4.6µM*	?	?	.
Cc1cc(=O)oc2cc(OCC(=O)NC3(C#N)CCCCC3)ccc12	.	i	.	i	.	.
Cc1cc(=S)[nH]c2c(C)cccc12	?	i	2%	i	-45%	11µM*
CC(=O)N1CCC2(CC1)OC(=O)C(C)=C2C(=O)NCc1ccc(Cl)cc1	.	i	.	i	.	.
COc1ccc(NC(=O)C(c2cc3ccccc3o2)n2c(=O)c(-c3cc4ccccc4[nH]3)nc3ccccc32)cc1 (configuration not stated)	.	i	.	i	.	.
CC1(C)CC(=O)C2=C(C1)O[C@@]1(c3ccsc3)Cc3cc(C#N)ccc3C2O1	3%[10 µM]	.	.	.	.	2%[10 µM]
CC1(C(=O)Nc2cccc(OC(F)(F)F)c2)Cc2c(-c3ccc(C(N)=O)cc3)ccnc2O1 (configuration not stated)	.	i	.	?	.	.
COc1cc(OC)c2c(-c3ccccc3)cc(=O)oc2c1	7%	i	-3%	i	-9%	-11%
c1csc(C2=NNC(=NC3CCCCC3)SC2)c1	-22%	i	0%	i	1%	?
COc1cc(/C=N/NC(=S)NC2CC3CC2C2C=CCC32)ccc1O (configuration not stated)	4.5µM*	?	-4%	?	?	1.6µM*
Cc1ccc(C)c2sc(NC(=O)c3ccc(N4C(=O)CCC4=O)cc3)nc12	-19%	i	14%	i	-3%	0.2µM*
COc1cccc2c1C(=O)c1c(O)c3c(c(O)c1C2=O)CC(O)(C(=O)CO)CC3OC1CC(N(C)C)C(O)C(C)O1 (configuration not stated)	.	?	1%	13µM*	-9%	.
Cc1ccc(NC(=O)c2nc[nH]c2C(=O)N[C@@H](C)c2ccccc2)cc1	3.2µM*	?	?	?	-28%[9.22 µM]	1.1µM*
COCCn1c(=NC(=O)C2COc3ccccc3O2)sc2cc(S(N)(=O)=O)ccc21 (configuration not stated)	5%	i	?	i	1%	24%
